# The full list was thinned out, with the strongest signals kept by preference.
# B1: CpGal16 (Clavelina picta) (protein)
# chain: MAKMITNYVGKRIECIMVATDMMSTVFSLASATGDLPFYINFRQRENSIVMNTRVHGKWQYEKSQSSGGMNFYEPFRLVVEVRPSVFKVTVSTMGEEDGITFNLQYSQITIKPDEIVAMHLGYCNLRSELLVTDL
# How the values were obtained:
# Test in all cases: glycan array binding signal (z-score within array); higher = stronger binding
# Settings in all cases: glycan notation: IUPAC condensed, linker removed
# Fuc(a1-2)Gal(b1-3)GlcNAc = biological target: Fuc(a1-2)Gal(b1-3)GlcNAc
# In short: (§1)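 From the Consortium for Functional Glycomics database, 3228 arrays were curated, keeping only those whose protein sequence was available. Binding is given as a within-array Z-score averaged across arrays sharing a protein sequence and across linkers. Negative Z-scores can be read as non-binding.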
# [1] = biological target: Fuc(a1-2)Gal(b1-3)GlcNAc(b1-3)Gal(b1-4)Glc
# In short: as §1
# [2] = biological target: Fuc(a1-2)Gal(b1-3)GlcNAc(b1-3)[Gal(b1-4)GlcNAc(b1-6)]Gal(b1-4)Glc
# In short: as §1
# [3] = biological target: Fuc(a1-2)Gal(b1-3)[Fuc(a1-4)]GlcNAc(b1-2)Man(a1-3)[Fuc(a1-2)Gal(b1-3)[Fuc(a1-4)]GlcNAc(b1-2)Man(a1-6)]Man(b1-4)GlcNAc(b1-4)[Fuc(a1-6)]GlcNAc(b1-4)[Fuc(a1-6)]GlcNAc
# In short: as §1
# [4] = biological target: Fuc(a1-2)Gal(b1-3)[Fuc(a1-4)]GlcNAc(b1-3)[Fuc(a1-3)[Gal(b1-4)]GlcNAc(b1-6)]Gal(b1-4)Glc
# In short: as §1
# Fuc(a1-2)Gal(b1-4)Glc6S = biological target: Fuc(a1-2)Gal(b1-4)Glc6S
# In short: as §1
# [5] = biological target: Fuc(a1-2)[Gal(a1-3)]Gal(b1-4)GlcNAc
# In short: as §1
# [6] = biological target: Fuc(a1-2)[Gal(a1-3)]Gal(b1-4)[Fuc(a1-3)]GlcNAc
# In short: as §1
# [7] = biological target: Fuc(a1-2)[GalNAc(a1-3)]Gal(b1-3)GlcNAc(b1-6)GalNAc
# In short: as §1
# [8] = biological target: Fuc(a1-2)[GalNAc(a1-3)]Gal(b1-4)GlcNAc(b1-2)Man(a1-3)[Fuc(a1-2)[GalNAc(a1-3)]Gal(b1-4)GlcNAc(b1-2)Man(a1-6)]Man(b1-4)GlcNAc(b1-4)[Fuc(a1-6)]GlcNAc
# In short: as §1
# [9] = biological target: Fuc(a1-2)[GalNAc(a1-3)]Gal(b1-4)GlcNAc(b1-3)Gal(b1-4)GlcNAc
# In short: as §1
# [10] = biological target: Fuc(a1-3)[Gal3S(b1-4)]GlcNAc6S
# In short: as §1
# [11] = biological target: Gal(a1-3)Gal(b1-3)[Fuc(a1-4)]GlcNAc(b1-2)Man(a1-3)[Gal(a1-3)Gal(b1-3)[Fuc(a1-4)]GlcNAc(b1-2)Man(a1-6)]Man(b1-4)GlcNAc(b1-4)GlcNAc
# In short: as §1
# Gal(b1-3)GlcNAc(b1-2)Man = biological target: Gal(b1-3)GlcNAc(b1-2)Man
# In short: as §1
# [12] = biological target: Gal(b1-3)GlcNAc(b1-2)Man(a1-3)[GlcNAc(b1-4)][Gal(b1-3)GlcNAc(b1-2)Man(a1-6)]Man(b1-4)GlcNAc(b1-4)GlcNAc
# In short: as §1
# [13] = biological target: Gal(b1-3)GlcNAc(b1-3)Gal(b1-4)GlcNAc(b1-2)Man(a1-3)[Gal(b1-3)GlcNAc(b1-3)Gal(b1-4)GlcNAc(b1-2)Man(a1-6)]Man(b1-4)GlcNAc(b1-4)GlcNAc
# In short: as §1
# [14] = biological target: Gal(b1-3)GlcNAc(b1-3)Gal(b1-4)GlcNAc(b1-2)[Gal(b1-3)GlcNAc(b1-3)Gal(b1-4)GlcNAc(b1-6)]Man(a1-6)[Gal(b1-3)GlcNAc(b1-3)Gal(b1-4)GlcNAc(b1-2)Man(a1-3)]Man(b1-4)GlcNAc(b1-4)[Fuc(a1-6)]GlcNAc
# In short: as §1
# [15] = biological target: Gal(b1-3)GlcNAc(b1-3)Gal(b1-4)GlcNAc(b1-3)Gal(b1-4)GlcNAc(b1-2)[Gal(b1-3)GlcNAc(b1-3)Gal(b1-4)GlcNAc(b1-3)Gal(b1-4)GlcNAc(b1-6)]Man(a1-6)[Gal(b1-3)GlcNAc(b1-3)Gal(b1-4)GlcNAc(b1-3)Gal(b1-4)GlcNAc(b1-2)Man(a1-3)]Man(b1-4)GlcNAc(b1-4)[Fuc(a1-6)]GlcNAc
# In short: as §1
# [16] = biological target: Gal(b1-3)GlcNAc(b1-3)Gal(b1-4)[Fuc(a1-3)]GlcNAc(b1-6)[Gal(b1-3)GlcNAc(b1-3)]Gal(b1-4)Glc
# In short: as §1
# [17] = biological target: Gal(b1-4)GlcNAc(b1-2)Man(a1-3)[GlcNAc(b1-4)][Gal(b1-4)GlcNAc(b1-2)Man(a1-6)]Man(b1-4)GlcNAc(b1-4)GlcNAc
# In short: as §1
# [18] = biological target: Gal(b1-4)GlcNAc(b1-3)Gal(b1-4)GlcNAc(b1-3)Gal(b1-4)GlcNAc(b1-2)Man(a1-3)[Gal(b1-4)GlcNAc(b1-3)Gal(b1-4)GlcNAc(b1-3)Gal(b1-4)GlcNAc(b1-2)Man(a1-6)]Man(b1-4)GlcNAc(b1-4)[Fuc(a1-6)]GlcNAc
# In short: as §1
# [19] = biological target: Gal(b1-4)GlcNAc(b1-3)Gal(b1-4)GlcNAc(b1-3)Gal(b1-4)GlcNAc(b1-2)[Gal(b1-4)GlcNAc(b1-3)Gal(b1-4)GlcNAc(b1-3)Gal(b1-4)GlcNAc(b1-6)]Man(a1-6)[Gal(b1-4)GlcNAc(b1-3)Gal(b1-4)GlcNAc(b1-3)Gal(b1-4)GlcNAc(b1-2)Man(a1-3)]Man(b1-4)GlcNAc(b1-4)[Fuc(a1-6)]GlcNAc
# In short: as §1
# [20] = biological target: Gal(b1-4)GlcNAc(b1-3)Gal(b1-4)GlcNAc(b1-3)Gal(b1-4)GlcNAc(b1-3)Gal(b1-4)GlcNAc(b1-3)Gal(b1-4)GlcNAc(b1-2)Man(a1-3)[Gal(b1-4)GlcNAc(b1-3)Gal(b1-4)GlcNAc(b1-3)Gal(b1-4)GlcNAc(b1-3)Gal(b1-4)GlcNAc(b1-3)Gal(b1-4)GlcNAc(b1-2)Man(a1-6)]Man(b1-4)GlcNAc(b1-4)[Fuc(a1-6)]GlcNAc
# In short: as §1
# [21] = biological target: Gal(b1-4)GlcNAc(b1-3)Gal(b1-4)GlcNAc(b1-3)GalNAc
# In short: as §1
# Gal(b1-6)Gal = biological target: Gal(b1-6)Gal
# In short: as §1
# [22] = biological target: Gal3S(b1-3)[Fuc(a1-4)]GlcNAc
# In short: as §1
# Gal6S(b1-3)GlcNAc = biological target: Gal6S(b1-3)GlcNAc
# In short: as §1
# Gal6S(b1-4)Glc6S = biological target: Gal6S(b1-4)Glc6S
# In short: as §1
# GalNAc3S(b1-4)GlcNAc3S = biological target: GalNAc3S(b1-4)GlcNAc3S
# In short: as §1
# [23] = biological target: GlcNAc(a1-3)Gal(b1-4)GlcNAc
# In short: as §1
# [24] = biological target: GlcNAc(a1-4)Gal(b1-4)GalNAc
# In short: as §1
# [25] = biological target: GlcNAc(a1-4)Gal(b1-4)GlcNAc(b1-3)Gal(b1-4)GlcNAc
# In short: as §1
# [26] = biological target: GlcNAc(b1-3)Gal(b1-4)GlcNAc(b1-3)[GlcNAc(b1-3)Gal(b1-4)GlcNAc(b1-3)]GalNAc
# In short: as §1
# [27] = biological target: GlcNAc(b1-4)GlcNAc(b1-4)GlcNAc(b1-4)GlcNAc(b1-4)GlcNAc
# In short: as §1
# Kdn(a2-6)Gal(b1-4)GlcNAc = biological target: Kdn(a2-6)Gal(b1-4)GlcNAc
# In short: as §1
# [28] = biological target: Man(a1-2)Man(a1-3)[Man(a1-2)Man(a1-6)]Man(a1-6)[Man(a1-2)Man(a1-2)Man(a1-3)]Man
# In short: as §1
# [29] = biological target: Neu5Ac(a2-3)Gal(b1-3)[GlcNAc(b1-6)]GalNAc
# In short: as §1
# [30] = biological target: Neu5Ac(a2-3)Gal(b1-3)[Neu5Ac(a2-6)]GlcNAc(b1-3)[Fuc(a1-3)[Gal(b1-4)]GlcNAc(b1-6)]Gal(b1-4)Glc
# In short: as §1
# [31] = biological target: Neu5Ac(a2-3)Gal(b1-4)GlcNAc
# In short: as §1
# [32] = biological target: Neu5Ac(a2-3)Gal(b1-4)GlcNAc(b1-6)[Neu5Ac(a2-3)Gal(b1-3)]GalNAc
# In short: as §1
# [33] = biological target: Neu5Ac(a2-3)Gal(b1-4)[Fuc(a1-3)]GlcNAc(b1-6)[Gal(b1-3)]GalNAc
# In short: as §1
# [34] = biological target: Neu5Ac(a2-6)Gal(b1-4)GlcNAc
# In short: as §1
# [35] = biological target: Neu5Ac(a2-6)Gal(b1-4)GlcNAc(b1-2)Man(a1-3)[Man(a1-6)]Man(b1-4)GlcNAc(b1-4)GlcNAc
# In short: as §1
# [36] = biological target: Neu5Ac(a2-6)Gal(b1-4)GlcNAc(b1-3)Gal(b1-4)[Fuc(a1-3)]GlcNAc(b1-3)Gal(b1-4)[Fuc(a1-3)]GlcNAc
# In short: as §1
# [37] = biological target: Neu5Ac(a2-6)Gal(b1-4)GlcNAc6S
# In short: as §1
# [38] = biological target: Neu5Ac(a2-6)GlcNAc(b1-4)GlcNAc(b1-4)GlcNAc
# In short: as §1
# [39] = biological target: Neu5Ac(a2-8)Neu5Ac(a2-8)Neu5Ac
# In short: as §1
binder,measurement,setting,value
B1,glycan array binding signal (z-score),Fuc(a1-2)Gal(b1-3)GlcNAc,2.93
same,glycan array binding signal (z-score),[1],3.11
same,glycan array binding signal (z-score),[2],2.79
same,glycan array binding signal (z-score),[3],-0.402
same,glycan array binding signal (z-score),[4],-0.394
same,glycan array binding signal (z-score),Fuc(a1-2)Gal(b1-4)Glc6S,3.43
same,glycan array binding signal (z-score),[5],-0.113
same,glycan array binding signal (z-score),[6],-0.434
same,glycan array binding signal (z-score),[7],3.13
same,glycan array binding signal (z-score),[8],0.044
same,glycan array binding signal (z-score),[9],2.86
same,glycan array binding signal (z-score),[10],-0.265
same,glycan array binding signal (z-score),[11],-0.202
same,glycan array binding signal (z-score),Gal(b1-3)GlcNAc(b1-2)Man,0.015
same,glycan array binding signal (z-score),[12],2.87
same,glycan array binding signal (z-score),[13],3.83
same,glycan array binding signal (z-score),[14],3.99
same,glycan array binding signal (z-score),[15],4.48
same,glycan array binding signal (z-score),[16],3.33
same,glycan array binding signal (z-score),[17],-0.358
same,glycan array binding signal (z-score),[18],0.953
same,glycan array binding signal (z-score),[19],1.44
same,glycan array binding signal (z-score),[20],1.28
same,glycan array binding signal (z-score),[21],-0.168
same,glycan array binding signal (z-score),Gal(b1-6)Gal,-0.407
same,glycan array binding signal (z-score),[22],-0.266
same,glycan array binding signal (z-score),Gal6S(b1-3)GlcNAc,-0.282
same,glycan array binding signal (z-score),Gal6S(b1-4)Glc6S,-0.12
same,glycan array binding signal (z-score),GalNAc3S(b1-4)GlcNAc3S,0.397
same,glycan array binding signal (z-score),[23],-0.249
same,glycan array binding signal (z-score),[24],-0.312
same,glycan array binding signal (z-score),[25],-0.32
same,glycan array binding signal (z-score),[26],-0.168
same,glycan array binding signal (z-score),[27],-0.348
same,glycan array binding signal (z-score),Kdn(a2-6)Gal(b1-4)GlcNAc,-0.352
same,glycan array binding signal (z-score),[28],-0.232
same,glycan array binding signal (z-score),[29],-0.388
same,glycan array binding signal (z-score),[30],-0.357
same,glycan array binding signal (z-score),[31],-0.378
same,glycan array binding signal (z-score),[32],-0.324
same,glycan array binding signal (z-score),[33],0.134
same,glycan array binding signal (z-score),[34],-0.456
same,glycan array binding signal (z-score),[35],-0.395
same,glycan array binding signal (z-score),[36],-0.419
same,glycan array binding signal (z-score),[37],-0.303
same,glycan array binding signal (z-score),[38],-0.261
same,glycan array binding signal (z-score),[39],-0.39
